TGFb inhibitor: qHTS for Inhibitors of TGF-b; HepG2 CAGA-GFP TGF-b/SMAD3 reporter, GFP fluorescence, 18 h; TGF-beta stimulated, 500 pg/mL final; Potency, µM (highest dose often 46.1 µM), for inactives: top-dose activity, negative = inhibition, most hits filed as inhibitors; hit rate 1.2% among 410,000; further: potency means the concentration at half of the fitted maximal effect; on the % scale 0 is the no-effect control and ±100 the full control effect; nearly all actives have a fitted effect of over 65% in size
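Read-out: total well GFP (ex488/em500-530) summed from mean per-cell fluorescence. Cells: HEPG2 CAGA-GFP, 1% FBS DMEM, 18 h at 37 degrees C with 500 pg/mL final TGF-beta. Unstimulated wells served as the full-inhibition control; stimulated DMSO wells = 0%.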
HT1080 IDH1KD tx: qHTS for induction of synthetic lethality in tumor cells producing 2HG: qHTS for the HT-1080-IDH1KD cell line; HT-1080 IDH1 knockdown viability, ATP luminescence, 48 h; Potency, µM (series often up to 46.1 µM), inactives show at the highest dose activity, negative = toxicity, usual class: cytotoxic; hit rate 2% among 360,000; AID 686971, 2013;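 further: potency means the concentration at half of the fitted maximal effect; 0% = DMSO wells and -100% = cell-free medium wells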
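CellTiter-Glo luminescence after 48 h compound exposure at 37 degrees C of IDH1-knockdown HT-1080 cells in 5% FBS RPMI. %Activity scaled between DMSO wells and cell-free media wells, with curves fitted and assigned curve classes.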
Giardia killer: Small Molecules that selectively kill Giardia lamblia: qHTS; Giardia lamblia trophozoite viability; activity change, % at 7.66 µM, hits read low; hit rate 0.15% among 340,000; in the data active means activity change below about -80%; inconclusive means between about -30% and that limit;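 further: parasites exposed to compound for two days anaerobically before the ATP read; on the % scale 0 is the no-effect control and ±100 the full control effect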
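Viability, read as ATP luminescence: trophozoites at 100 cells/well, compound added, 48 hrs anaerobic at 37 deg C, then 15-30 min room-temperature development before reading.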
HepG2 tox-1: qHTS for Inhibitors of TGF-b: Cytotox Counterscreen; HepG2 CAGA-GFP viability, ATP luminescence, 18 h; Potency, µM (doses to about 46.1 µM), for inactives: at the top dose activity change, negative = cytotoxicity, hits mostly cytotoxic; hit rate 0.76% among 410,000; further: potency means the concentration at half of the fitted maximal effect
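CellTiter-Glo luminescence gave cytotoxicity after 18 hours at 37 degrees C. The cells were HepG2 CAGA-GFP in 1% FBS DMEM, stimulated with 500 pg/mL TGF-beta after compound addition. %Activity was normalised to no-cell wells (complete cell-killing) and DMSO (no toxicity), and curves were fitted and classified.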
HT1080NT lethal: qHTS for induction of synthetic lethality in tumor cells producing 2HG: qHTS for the HT-1080-NT fibrosarcoma cell line; HT-1080-NT fibrosarcoma viability, CellTiter-Glo ATP luminescence, 48 h; Potency, µM (doses to about 46.1 µM), without a hit: top-dose activity, negative = less viability, actives largely listed as cytotoxic; hit rate 1.6% among 360,000;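 further: NT is the 2HG producing partner of a matched IDH1 knockdown line; potency means the concentration at half of the fitted maximal effect; 0% = DMSO-treated cells and -100% = media-only wells without cells; nearly all actives have a fitted effect of over 55% in size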
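A 48-hour cytotoxicity screen used HT-1080-NT cells plated 2 hours before compound delivery. ATP-based CellTiter-Glo luminescence measured viability, normalized to DMSO and no-cell controls.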
IL1B secr inh: qHTS for Inhibitors of Inflammasome Signaling: IL-1-beta AlphaLISA Primary Screen; hit rate 4.7% among 360,000; activity change, % at 57.5 µM; THP-1 LPS/ATP IL-1B secretion, AlphaLISA, 16 h; stronger effect = lower value; in the data active means activity change below about -50%; inconclusive means mostly about -30% to -49%; further: on the % scale 0 is the no-effect control and ±100 the full control effect
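Secreted IL-1B measured by AlphaLISA bead assay after 16 h compound exposure of THP-1 cells; compounds (final up to 57.5 uM) added 1 h before LPS (250 ng/mL) and ATP (1.25 mM) stimulation; lower signal means less secretion.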
TGFb CAGA inh: qHTS for Inhibitors of TGF-b: Confirmation of Cherry Picks | shares compounds with TGFb inhibitor | HepG2 CAGA-GFP TGF-b reporter, GFP fluorescence, 18 h; cells stimulated with TGF-beta, 500 pg/mL | Potency, µM (highest dose often 46.1 µM), for the others: at the top dose activity, negative = inhibition, usual class: inhibitors | hit rate 63% among 1,600 | AID 720534, 2013; further: potency means the concentration at half of the fitted maximal effect; on the % scale 0 is the no-effect control and ±100 the full control effect; nearly all actives have a fitted effect of over 65% in size
HepG2 tox-2: qHTS for Inhibitors of TGF-b: Cytotox Counterscreen for Cherry Picks; AID 720535, 2013; HepG2 CAGA-GFP viability, ATP luminescence, 18 h; cells stimulated with TGF-beta, 500 pg/mL; hit rate 27% among 1,600; shares compounds with TGFb inhibitor; Potency, µM (series often up to 46.1 µM), without a hit: top-dose activity, negative = cytotoxicity, hits mostly inhibitors; further: potency means the concentration at half of the fitted maximal effect; on the % scale 0 is the no-effect control and ±100 the full control effect; nearly all actives have a fitted effect of over 70% in size
TGFb CCL64 inh: qHTS for Inhibitors of TGF-b: CCL64 Cells Orthogonal Assay for Cherry Picks; Potency, µM (series often up to 46.1 µM), without a hit: top-dose activity, negative = inhibition, most hits filed as inhibitors; hit rate 41% among 1,600; CCL64 CAGA-GFP reporter, TGF-b stimulated, GFP fluorescence, 18 h; AID 720536, 2013; shares compounds with TGFb inhibitor; further: potency means the concentration at half of the fitted maximal effect; nearly all actives have a fitted effect of over 65% in size
TGFb COP inh: qHTS for Inhibitors of TGF-b: Hit Validation in HepG2 Cells using COP promoter; shares compounds with TGFb inhibitor; HepG2 COP-GFP TGF-b reporter, GFP fluorescence, 18 h; cells stimulated by added recombinant TGF-beta; Potency, µM (top dose mostly 46.1 µM), for inactives: at the top dose activity, negative = inhibition, hits mostly inhibitors; hit rate 3% among 1,600; further: potency means the concentration at half of the fitted maximal effect; nearly all actives have a fitted effect of over 70% in size
* marks the source's active call; other numbers are inactive results; ? = inconclusive; · = no result given; ! = a repeat was not active; [ ] = dose if it differs, or a comment. Rows were chosen to be rich in hits. Some 6.5% of all compounds tested hit in one or more screens of this group. Unless noted, the call rests on the fitted dose curve; in most records, active means well fitted curve in the direction sought with a large enough effect; inconclusive means small, poorly fitted or top-dose-only effect, or another doubt; inactive means no such curve, though single readings can be large; an effect the other way counts as inactive or inconclusive.

SMILES	TGFb inhibitor	HT1080 IDH1KD tx	Giardia killer	HepG2 tox-1	HT1080NT lethal	IL1B secr inh	TGFb CAGA inh	HepG2 tox-2	TGFb CCL64 inh	TGFb COP inh
C/C(=N\NC(=O)c1ccccc1OCc1ccc(F)cc1)c1ccccn1	11µM*	?	-18	-12%	?	52	15µM*	?	8.2µM*	1%
N#C/C(=C(/O)c1ccccc1F)c1nc2cc(C(F)(F)F)ccc2s1	?	-8%	9	-56%	-7%	-9	·	·	·	·
O=C(NCc1cccnc1)/C(=C\c1ccc(-c2ccc(Br)cc2)o1)S(=O)(=O)c1ccccc1	10µM*	5.8µM*	-21	-98%	9.2µM*	-105*	5.8µM*	3.3µM*	5.2µM*	?
O=C(Cn1c(-c2cscn2)nc2ccccc21)Nc1ccccc1F	1%	?	-6	7%	-7%	-5	·	·	·	·
O=C(Nc1nc2ccc(F)cc2s1)C1CCN(S(=O)(=O)c2cc([N+](=O)[O-])ccc2Cl)CC1	11µM*	?	-12	3%	?	-91*	9.2µM*	?	9.2µM*	28%
COc1ccc(-c2c/c(=N\c3nc(-c4ccccc4)c(C)s3)c3ccccc3o2)cc1O	8.9µM*	5.8µM*	7	-15%	5.8µM*	18	8.2µM*	?	4.1µM*	37%
COc1ccc([C@H]2CC(=O)C=C(/C=C/c3ccccc3)C2)cc1OC	13µM*	-1%	-11	-6%	-17%	?	?	-19%	?	14%
CC(C)(C)c1ccc(OCCNC(=S)Nc2ccccc2)cc1	14µM*	16µM*	7	3%	?	-107*	?	?	?	46%
COc1ccc(OCC(=O)Nc2ccc3c(c2)nc(CCN2CCCCC2)n3C)cc1	-3%	11%	?	-6%	1%	?	·	·	·	·
COc1cc(Nc2nc(-c3ccccc3)c3cc(C)ccc3n2)cc(OC)c1OC	11µM*	?	8	-15%	?	-65*	18µM*	?	-78%	51%
Cc1ccccc1Cn1ccc(NC(=O)c2cnn3c2NC(c2ccccc2)CC3C(F)(F)F)n1 (stereo unspecified)	7.9µM*	?	-13	-39%	?	-66*	?	?	23µM*	40%
O=S(=O)(NCCc1ccc2c(c1)OCCO2)c1cccs1	-17%	0%	-5	0%	10%	-12	·	·	·	·
CCCCCCCCSc1nnc(/N=C/N(C)C)s1	16%	3%	28	6%	-5%	16	·	·	·	·
Cc1ccc(C)c(N2CCN(C(=O)c3cccn4c(=O)c5ccccc5nc34)CC2)c1	0%	·	·	-11%	·	·	·	·	·	·
Cc1c(C(=O)N2CCN(Cc3ccc4c(c3)OCO4)CC2)sc2ncnc(N3CCN(c4ccccc4F)CC3)c12	5µM*	18µM*	11	-35%	?	?	?	-15%	-9%	10%
COc1cc2c(c(Br)c1N)-c1cc(Br)c(N)cc1C2=O	?	?	·	-46%	?	21	0.58µM*	0.58µM*	-4%	68%
O=Cc1cn(CC(=O)Nc2ccc3c(c2)OCO3)c2ccccc12	7.1µM*	0%	-19	-25%	-2%	11	8.2µM*	3.3µM*	15%	34%
O=C(Nc1nc2ccc(F)cc2s1)c1ccc([N+](=O)[O-])o1	5.6µM*	-27%	·	-62%	?	-101*	4.6µM*	9.2µM*	?	3%
C/C(=C\C(=O)OCC(=O)NCc1ccccc1)C(=O)OCC(=O)NCc1ccccc1	?	15%	-27	-5%	15%	-2	·	·	·	·
Cc1ccccc1CS(=O)(=O)c1ncc(Cl)c(C(=O)Nc2ccc(F)cc2)n1	10µM*	?	-10	22µM*	?	-98*	?	?	3.7µM*	?
CCNCc1ccccc1OCc1ccccc1	1%	-7%	3	0%	-11%	-5	·	·	·	·
Cc1cccc(N(CC(=O)NCCSCc2cccc(Cl)c2)S(=O)(=O)c2ccccc2)c1C	-19%	·	·	-26%	·	·	·	·	·	·
COC(=O)c1cccc(NC(=O)c2cc3sccc3n2C)c1	-1%	4%	6	-7%	3%	-16	·	·	·	·
CCOc1ccccc1NC(=O)c1ccc(S(=O)(=O)N(C)C)cc1	1%	8%	-6	20%	-1%	-15	·	·	·	·
CC(C)CC(N)c1csc(Nc2cnccn2)n1 (stereo unspecified)	?	-11%	·	-30%	-27%	-16	·	·	·	·
COCCn1c(N)c(C#N)c2nc3ccccc3nc21	?	-11%	-6	7%	5%[9.24 µM]	0	·	·	·	·
C=CCNC(=O)/C(C#N)=C/c1c(N2CCN(c3cccc(Cl)c3)CC2)nc2c(C)cccn2c1=O	-24%	17%	-16	-22%	0%	-5	·	·	·	·
O=C(NCc1ccccc1)NS(=O)(=O)c1ccccc1Cl	-2%	6%	-10	4%	13%	4	·	·	·	·

High-throughput results as filed in PubChem BioAssay.
